From PubChem BioAssay (NCATS)
Results filed as inconclusive are left out. Unmarked numbers belong to inactive results. Calls of active or inactive are those of the source. Calls come from the whole dose curve; as a rule, active = well fitted inhibition curve with a large enough effect; inconclusive = small, poorly fitted or top-dose-only effect; inactive = flat fitted curve, though single readings scatter.

experiment: P-glycoprotein substrates identified in KB-8-5-11 adenocarcinoma cell line, qHTS therapeutic library screen (AID 1346987); settings: KB-8-5-11 (P-gp overexpressing) viability, CellTiter-Glo, 72 h; series mostly up to 44.5 µM; activity change, negative = cytotoxicity: at the top concentration; note: nearly all actives have a fitted effect of over 65% in size
Outline: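 In this qHTS, P-gp-rich KB-8-5-11 cells received library compounds across a concentration range. Viability was quantified by luminescence after 72 h at 37 degree C.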
% is set by controls: 0 for no effect and ±100 for the full control effect.

Structure (SMILES)	activity change, negative = cytotoxicity	outcome
CC(C)C1(O)C=C2C(=O)CC3C(C)(C(=O)O)CCCC3(C)C2CC1 (stereo not given)	3.7%	
C[C@]12CCC[C@](C)(C(=O)O)C1CCC13CC(CO)C(CCC12)C3 (stereo not given in full)		inactive
C/C=C1/[C@H](O[C@@H]2O[C@H](CO)[C@@H](O)[C@H](O)[C@H]2O)OC=C(C(=O)OC)[C@H]1CC(=O)OCCc1ccc(O)c(O)c1	-4.46% [at 17.3 µM]	
CC1=CCC[C@@H]2[C@@](C)(CCc3ccoc3)[C@H](C(=O)O)CC[C@@]12C	1.12%	
C=C1CCC2(C(=O)OC3OC(CO)C(O)C(O)C3O)CCC3(C)C(=CCC4C5(C)CCC(OC6OC(CO)C(OC7OC(C)C(O)C(O)C7O)C(OC7OCC(O)C(O)C7O)C6O)C(C)(C)C5CCC43C)C2C1 (stereo not given)		inactive [at 9.29 µM]
CCCNCCOc1ccc(NC(=O)c2c[nH]c3c2C(=O)CCC3)cc1F	1.49%	
O=C(O)c1cc(C(F)(F)F)ccc1N1CC[C@H](OCc2ccccn2)C1	6.46%	
CC1(C)CC[C@]2(C(=O)O[C@@H]3O[C@H](CO)[C@@H](O)[C@H](O)[C@H]3O)CC[C@]3(C)C(=CCC4[C@@]5(C)C[C@H](O)[C@H](O[C@@H]6OC[C@@H](O)[C@H](O)[C@H]6O)[C@@](C)(CO)C5CC[C@]43C)C2C1 (stereo not given in full)		inactive [at 9.29 µM]
CC(CCO)CCC1C2(C)CCCC(C)(C)C2CC[C@@]1(C)O (stereo not given in full)	-0.987%	
C=CC(C)(CC/C=C(\C)C(=O)OC[C@H]1O[C@@H](OC(C)(C=C)CC/C=C(\C)C(=O)O[C@H]2[C@H](O)[C@@H](O)[C@H](OC(C)(C=C)CC/C=C(\C)C(=O)O)O[C@@H]2CO)[C@H](O)[C@@H](O)[C@@H]1O)O[C@@H]1O[C@H](CO)[C@@H](O)[C@H](O)[C@H]1O (stereo not given in full)		inactive [at 9.29 µM]
